Data taken from ChEMBL document CHEMBL3433997, “St. Jude Leishmania screening dataset” (2016).

biological target: Glucose transporter (Leishmania mexicana) (UniProt O61059); assay: ST_JUDE_LEISH: Cytotoxicity at 2uM final concentration against transgenic Leishmania Mexicana promastigotes LmGT2 that are glucose transport deficient and complemented with the L. Mexicana glucose transporter 2. Activity is measured by DNA content using SYBR green in vitro; assay type: functional

How did the inhibition turn out when `Cc1cc(=NN=CC=Cc2ccccc2)c2ccccc2[nH]1` was run?
Its inhibition is 0.81%.

With `FC(F)(F)c1ccc(CSc2ccc3nnc(-c4ccccn4)n3n2)cc1` as the compound, how does the inhibition read?
The inhibition was 7.64%.

How did the inhibition turn out when `CC(C)c1ccc(NC(=O)NCC2CCCN(CCCCCNC(=O)/C=C/c3ccc(Cl)c(Cl)c3)C2)cc1` (stereo not given) was run?
The inhibition was 2.62%.

For `O=C(NCc1ccccc1)Nc1cccc(-c2cccc(-c3nc4cc(C(F)(F)F)ccc4[nH]3)c2)c1`, which inhibition is on record?
The inhibition was 6.02%.

For `COc1ccc(-c2csc(C(=O)NC3CCC(N4CCC(c5ccccc5C)CC4)CC3)c2)cc1` (stereo not given), which inhibition is on record?
Its inhibition is 3.51%.

With `CN(C)c1ccc(CN2CCC(CNC(=O)c3cc(-c4cccc(F)c4)cs3)C2)cc1` (stereo not given) as the compound, how does the inhibition read?
Its inhibition is -9.42%.

Which inhibition does the source give for `COc1cc2nc(NCCc3ccccc3)nc(NCc3ccc(C#N)cc3)c2cc1OC` here?
The inhibition was 2.83%.

How did the inhibition turn out when `CC(=O)N(C)C1CCN(Cc2cccc(-c3ccc(-c4nc5cc(C(F)(F)F)ccc5[nH]4)cc3)c2)C1` (stereo not given) was run?
Its inhibition is 3.1%.

`CCCN(CCC)C(C)CCC(C)Nc1c2ccc(Cl)cc2nc2ccc(OC)cc12` (stereo not given) was tested. Which inhibition did it give?
Its inhibition is 2.82%.

With `Cc1cc(F)ccc1-c1nc(NCCCN2CCCC2=O)nc2c1ccc(=O)n2-c1c(F)cccc1F` as the compound, how does the inhibition read?
Its inhibition is 11.1%.

How did the inhibition turn out when `CCc1c[nH]c2c(N3CCCS3(=O)=O)cc(C(=O)N[C@@H](Cc3ccccc3)[C@H](O)CNC3CCCCC3)cc12` was run?
Its inhibition is 3.39%.

For `CCN(CCS(C)(=O)=O)Cc1ccc(-c2ccc3ncnc(Nc4ccc(OCc5cccc(F)c5)c(Cl)c4)c3c2)o1`, which inhibition is on record?
Its inhibition is -0.09%.

`CCNc1cc(C(=O)N[C@@H](Cc2ccccc2)[C@H](O)CNC2CC3CCC2C3)cc(N2CCCCS2(=O)=O)c1` (stereo not given in full) was tested. Which inhibition did it give?
Its inhibition is -3.22%.

Which inhibition does the source give for `Nc1nc(N)c2c(ccc3c2ccn3Cc2ccc(-c3ccccc3)cc2)n1` here?
The inhibition was 113%.

`Cc1cccc2nc(-c3cccc(-c4cccc(NC(=O)Cc5ccc[n+]([O-])c5)c4)c3)[nH]c12` was tested. Which inhibition did it give?
The inhibition was 0.81%.

For `Cn1cnc2c(SCc3ccc(OCc4ccccc4)cc3)ncnc21`, which inhibition is on record?
The inhibition was 6.37%.

Which inhibition does the source give for `COc1ccc(CNCCc2cccs2)cc1-c1ccc(OC)c(S(=O)(=O)NCCN2CCCC2)c1` here?
The inhibition was 3.49%.

How did the inhibition turn out when `FC(F)(F)c1ccc2c(C=Cc3ccncc3)c[nH]c2c1` was run?
The inhibition was 4.76%.

`CCCC1(NC[C@@H](O)[C@H](Cc2ccccc2)NC(=O)c2cc(NCC)cc(N3CCCCS3(=O)=O)c2)CCC1` was tested. Which inhibition did it give?
Its inhibition is 2.83%.

With `CCN(CC)Cc1ccc2c(=O)cc(CCc3cccc(F)c3F)n(CC(=O)N(Cc3ccc(-c4ccc(C(F)(F)F)cc4)cc3)C(C)C)c2c1` as the compound, how does the inhibition read?
The inhibition was -0.21%.

How did the inhibition turn out when `CC(=O)Nc1cccc(CNCc2ccc(-c3cnc(N4CCCC(c5ccccc5)C4)nc3)cc2)c1` (stereo not given) was run?
The inhibition was 2.2%.

`CC(C)(C)Oc1ccc(C[C@@H]2NC3(C(=O)N(Cc4ccc(Cl)c(Cl)c4)c4ccccc43)C3C(=O)N(c4ccc(Br)cc4)C(=O)C32)cc1` (stereo not given in full) was tested. Which inhibition did it give?
The inhibition was 2.5%.

How did the inhibition turn out when `CCCc1ccc(C(=O)N2C(c3nccs3)C(C(N)=O)CC2(CC(C)C)C(=O)O)cc1` (stereo not given) was run?
The inhibition was 0.37%.

With `NCC1CCCN1Cc1ccc(-c2cccc(-c3nc4cc(C(F)(F)F)ccc4[nH]3)c2)cc1` (stereo not given) as the compound, how does the inhibition read?
The inhibition was 3.17%.

With `COc1cc(CNc2ncc(-c3ccsc3)c(-c3nccs3)n2)cc(OC)c1` as the compound, how does the inhibition read?
Its inhibition is -0.78%.

With `COc1ccc2c(c1CCNCCCCNCCc1c(OC)ccc3c1CCCC3)CCCC2` as the compound, how does the inhibition read?
The inhibition was 52.9%.

Which inhibition does the source give for `COc1ccc(CNC(=O)c2cnc3c(O)cccc3c2Nc2cccc(NC(=O)c3ccc(-c4ccccc4)cc3)c2)cc1` here?
The inhibition was 64.3%.

How did the inhibition turn out when `O=C(Nc1cccc(-c2csc(NC(=O)c3ccc4ccccc4c3)n2)c1)c1ccc2ccccc2c1` was run?
Its inhibition is 0.66%.

`COc1cccc(O)c1CN1CCC2(CCCN(Cc3ccc(F)cc3)C2)C1` (stereo not given) was tested. Which inhibition did it give?
The inhibition was -0.21%.

Which inhibition does the source give for `OCC1CCN(Cc2ccc(-c3ccc(-c4nc5cc(F)ccc5[nH]4)s3)cc2)CC1` here?
The inhibition was 4.89%.

How did the inhibition turn out when `NCCCNc1ccnc2cc(Cl)ccc12` was run?
The inhibition was 10.7%.

`Cc1[nH]c(C)c(-c2ccc(-c3ccc(C#N)cc3)nc2)c(=O)c1Br` was tested. Which inhibition did it give?
The inhibition was 6.23%.

Which inhibition does the source give for `N=C1C=C(N)C(=O)c2ccccc21` here?
Its inhibition is 94.2%.

`Cc1ccc(-c2nnc(Nc3ccc(C(=O)N4CCCCC4)cc3)c3ccccc23)cc1S(=O)(=O)NCC1CCCO1` (stereo not given) was tested. Which inhibition did it give?
Its inhibition is 3.22%.

`COc1cc(NC(=O)c2sc(-c3ccc(Cl)cc3)cc2NC(=O)CN2CCCC2)ccc1OCCN1CCCC1` was tested. Which inhibition did it give?
The inhibition was 4.39%.

With `CCOc1cc(C)ccc1C1CCN(CCCCNC(=O)c2ccc(-c3ccc(C(F)(F)F)cn3)cc2)CC1` as the compound, how does the inhibition read?
Its inhibition is 7.82%.

Which inhibition does the source give for `O=C1CCCN1CCCNCc1cccc(-c2ccc(-c3nc4ccccc4[nH]3)s2)c1` here?
Its inhibition is -0.46%.

`O=C(C=Cc1ccc(Cl)c(Cl)c1)NCCCCCN1CCC(CCCNC(=O)/C=C/c2ccccc2)CC1` was tested. Which inhibition did it give?
Its inhibition is 1.62%.

`Cc1ccc(CN(Cc2ccc(C(=O)N(C)C)cc2)Cc2ccc3c(c2)OCCO3)cc1C` was tested. Which inhibition did it give?
Its inhibition is 0.35%.

Which inhibition does the source give for `Cc1cc(=NN=Cc2ccccc2Cl)c2ccccc2[nH]1` here?
Its inhibition is 5.86%.
